Compound activity: PubChem BioAssay, National Center for Advancing Translational Sciences (NCATS)
Sampled rows, rich in hits. Any-hit rate of the full collection: about 2.4%.
D2 PAM-1 – D2 dopamine receptor (human) potentiation; P14416; HEK293 T-REx D2, calcium flux, EC20 dopamine potentiation; potentiation, % at 10 µM; 0.34% of 340,000 active; AID 485347;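 active = potentiation over 3 SD above the plate norm, cut at about 30% in these data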
Target sequence (P14416 whole entry, looked up): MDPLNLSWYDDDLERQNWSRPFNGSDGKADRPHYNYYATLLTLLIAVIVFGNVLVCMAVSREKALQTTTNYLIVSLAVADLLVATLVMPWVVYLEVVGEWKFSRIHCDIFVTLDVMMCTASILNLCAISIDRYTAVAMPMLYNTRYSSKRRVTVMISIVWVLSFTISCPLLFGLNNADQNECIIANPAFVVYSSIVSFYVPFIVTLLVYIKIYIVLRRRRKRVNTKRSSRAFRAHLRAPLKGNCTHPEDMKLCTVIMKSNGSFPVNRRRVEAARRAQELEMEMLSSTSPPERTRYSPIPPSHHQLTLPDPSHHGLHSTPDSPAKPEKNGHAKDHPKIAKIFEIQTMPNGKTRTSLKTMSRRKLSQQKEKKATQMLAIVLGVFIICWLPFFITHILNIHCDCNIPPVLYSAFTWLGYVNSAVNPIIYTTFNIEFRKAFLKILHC
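Potentiation of an EC20 dopamine calcium response measured kinetically over 180 s, after a preceding 180 s compound-only read flagging agonists. Cells: inducible Hek293 Trex D2 line, 4000/well, cultured overnight at 30 C before dye loading.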
D2 antag – antagonizes the human D2 dopamine receptor; HEK293 TREx D2 cells, calcium flux, dopamine EC80; 2% of 340,000 active; P14416; inhibition, % at 10 µM; in the data active = inhibition above about 30%; inactive = below that, where a call was filed
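Read-out: kinetic calcium fluorescence (1 cycle/s) in inducible HEK293 T-REx D2 cells after an EC80 dopamine addition that followed 180 s compound preincubation. Loss of the dopamine response indicates antagonism.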
D2 ag-1 – agonists of human D2 dopamine receptor (beta-arrestin) | DiscoveRx PathHunter D2 beta-arrestin, luminescence, 90 min; 100% = 57 uM dopamine signal | activation, % (test concentration not listed) | 0.084% of 360,000 active; in the data active = activation above about 40%; inconclusive = between about 15% and that limit
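Agonist mode: compounds alone added to overnight-plated D2 PathHunter cells for 90 min at 37 C, with 57 uM final dopamine (EC100) defining full response. Beta-arrestin recruitment detected by chemiluminescent reagent, read after 1 h at ambient temperature.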
D2 ag-2 – agonists of human D2 dopamine receptor; P14416; HEK293 T-REx D2 cells, calcium flux agonist mode; activation, % at 2 µM; 0.53% of 340,000 active;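 active = activation over 3 SD above normal in the single-dose calcium agonist read, cut at about 30% in these data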
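Tetracycline-induced HEK293 Trex cells with D2 receptor force-coupled to calcium signaling, plated overnight at 30 C and loaded with no-wash calcium dye. Calcium flux read kinetically for 180 s after compound addition; responses flag agonists.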
D2 PAM-2 – potentiates the human D2 dopamine receptor allosterically; AID 624464; DiscoveRx D2 beta-arrestin cells, luminescence, 90 min; 100% = 57 uM dopamine signal; 0.23% of 360,000 active; potentiation, % (test concentration not listed); in the data active = potentiation above about 50%; inconclusive = mostly about 30% to 49%
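PathHunter beta-arrestin assay in DiscoveRx D2 cells. Compounds were added with an EC20 of dopamine (50 nM final) for 90 min at 37 deg C. Luminescence was read 1 h after detection reagent, with 57 uM dopamine as the EC100 control.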
Large screens that a line does not name were inactive.

COc1ccc(C2C(C(=O)Nc3ccccc3OC)=C(C)Nc3c(C(=O)Nc4ccccc4)cnn32)c(OC)c1 (stereo not given)	none (no result: D2 antag, D2 ag-1, D2 PAM-2)
Cc1ccc(-c2nc3cc(N)ccc3o2)cc1Br	none
Cc1cc(C)n(C(=O)c2ccc(NC(=O)CC(C)C)cc2)n1	D2 antag 33
Cc1ccc2c(CC(=O)NCc3ccccc3)coc2c1C	none (no result: D2 antag, D2 ag-1, D2 PAM-2)
C/C(=N\Nc1cccc([N+](=O)[O-])c1)c1cc(F)ccc1O	D2 antag 35
CCn1c2c(c(=O)n3ncc(C(=O)Nc4ccc(C(=O)OC)cc4)c13)CN(Cc1ccc(OC)cc1)CC2	none (no result: D2 antag, D2 ag-1, D2 PAM-2)
CCS(=O)(=O)N1Cc2ccccc2CC1C(=O)Nc1cccc(OC)c1 (stereo not given)	D2 antag 34
O=[N+]([O-])c1ccc(C2Nc3cccc4cccc(c34)N2)cc1	D2 ag-1 inconclusive, D2 PAM-2 80.1
COP(=O)(/C=C/c1ccccc1)C(O)c1ccc(F)cc1 (stereo not given)	D2 antag 45
CN(C)c1ccc(NC(=O)Cn2c(SCc3ccc(F)cc3)nc3cccnc32)cc1	none (no result: D2 antag, D2 ag-1, D2 PAM-2)
CC(NCC(O)c1ccc([N+](=O)[O-])cc1)C12CC3CC(CC(C3)C1)C2 (stereo not given)	D2 antag 38
Cc1ccc(NC(=O)CCCN2C(=O)COc3ccc(C)cc32)c(Cl)c1	none (no result: D2 antag, D2 ag-1, D2 PAM-2)
CCCC12CN3CCN(CC(C3)/C1=N\NC(=O)c1ccc(F)cc1)C2	none
Cc1n[nH]c(=O)c2c1nnn2Cc1ccccc1Cl	D2 antag 58
CCc1ccc(OCCCSc2nc(-c3ccc(C(C)(C)C)cc3)nc3cc(=O)[nH]n23)cc1	none (no result: D2 antag, D2 ag-1, D2 PAM-2)
Cc1cc(C)nc(Sc2c(C)n[nH]c2C)n1	D2 antag 32
N/C(=N\OC(=O)c1ccc2c(c1)OCO2)c1cccnc1	D2 ag-1 inconclusive, D2 PAM-2 79
O=C(C1CCCN(S(=O)(=O)c2ccc(Br)s2)C1)N1CCN(c2ccccc2F)CC1 (stereo not given)	none (no result: D2 antag, D2 ag-1, D2 PAM-2)
CCc1ccccc1NC(=O)CSc1nncn2c1cc1oc(C)cc12	none (no result: D2 antag, D2 ag-1, D2 PAM-2)
COc1ccc(F)cc1S(=O)(=O)NCCc1c(C)[nH]c2c(Cl)cccc12	none (no result: D2 antag, D2 ag-1, D2 PAM-2)
Cc1cc2n(n1)CCCN2C(=O)Nc1ccc(Cl)cc1	none (no result: D2 antag, D2 ag-1, D2 PAM-2)
Nc1cc(=O)nc(SCC(=O)N2CCN(c3ccccc3)CC2)n1-c1ccccc1	none
O=C(Nc1ccccc1)c1ccc(-c2ccccc2Cl)o1	none
CCC(C)Sc1c(C(C)C)cnc2c1c(=O)n(C)c(=O)n2C (stereo not given)	none (no result: D2 antag, D2 ag-1, D2 PAM-2)
COC(=O)c1ccccc1NC(=O)CN1CCc2ccccc2C1	none
Cc1ccc(NC(=O)C2CC(=O)NC(N3CCCCC3)=N2)cc1Cl (stereo not given)	D2 antag 71
CCc1ccccc1NC(=O)CN1C(=O)CCSc2ccc(S(=O)(=O)N3CCCC3)cc21	none (no result: D2 antag, D2 ag-1, D2 PAM-2)
c1ccc(CCNCCCOc2cccc3ccccc23)cc1	D2 antag 35
CCOC(=O)c1sc(N/N=C/c2cc(Br)c(O)c(OC)c2)nc1C	D2 ag-1 41, D2 PAM-2 51
CCn1c(SCC(=O)NCc2ccc3c(c2)OCO3)nnc1-c1c[nH]c2ccccc12	D2 PAM-1 34
COc1ccc(NC(=O)c2ccc3c(c2)OCO3)cc1Cl	D2 antag 39
COc1ccc(/C=C/C(=O)c2ccc(C(=O)/C=C/c3ccc(OC)c(OC)c3)cc2)cc1OC	D2 antag 33.6
Cn1nnc(NC(=O)CSc2ccc(Cl)cc2)n1	D2 antag 39.8
O=C(O)c1ccc(N2CCCS2(=O)=O)cc1	D2 antag 34
Cc1c(Cl)cccc1NC(=O)Cn1c(=O)n(Cc2ccco2)c(=O)c2oc3ccccc3c21	none (no result: D2 antag, D2 ag-1, D2 ag-2, D2 PAM-2)
CC(C)N(Cc1ccccc1)C(=O)CN1C(=O)CSc2ccc(S(=O)(=O)N3CCCC3)cc21	none (no result: D2 antag, D2 ag-1, D2 ag-2, D2 PAM-2)
COc1cc(OC)cc(C(=O)N2CCN(c3ccccc3F)CC2)c1	D2 antag 31
Cc1ccc(OCCCCN(C)Cc2ccccc2)c(Br)c1	none
COc1ccc(Cn2c(CO)cnc2SCc2cccc(C)c2)cc1	none (no result: D2 antag, D2 ag-1, D2 PAM-2)
COc1ccc(S(=O)(=O)N2CCCCC2)cc1NC(=O)Cc1ccsc1	D2 antag 30.2
COc1ccc(C(=O)NCCCn2ccnc2)cc1	none
CC(C)CCNC(=O)C1CCN(c2nnc(-n3cccc3)s2)CC1	none
CC(=O)CCc1ccc(OCCCCN2CCC(Cc3ccccc3)CC2)cc1	D2 antag 54
CCOC(=O)C1=C(COC(=O)C(CC)c2ccccc2)NC(=O)NC1C (stereo not given)	D2 PAM-1 30
COc1ccc(CCNC(=O)c2cnc3sc(N4CCOCC4)nn3c2=O)cc1	none (no result: D2 antag, D2 ag-1, D2 ag-2, D2 PAM-2)
CCC(C(=O)NCCCN(CC)CC)n1ncn2c(cc3occc32)c1=O (stereo not given)	none (no result: D2 antag, D2 ag-1, D2 PAM-2)
Cc1ccc(N=C(NO)c2nonc2N)c(C)c1	none
CCN=c1scc(C)n1/N=C/c1ccc(O)c(O)c1O	D2 ag-1 48.7, D2 ag-2 32.1, D2 PAM-2 116.9
N/C(=N\OC(=O)c1ccc2c(c1)OCO2)c1cccc(Br)c1	D2 ag-1 inconclusive, D2 PAM-2 106
CCc1ccc2oc(-c3cccc(NC(=O)C(C)(C)Oc4ccc(Br)cc4)c3)nc2c1	none (no result: D2 antag, D2 ag-1, D2 PAM-2)
O=C(CN1CCN(Cc2ccccc2Cl)C1=O)NC1CCCCCCC1	D2 antag 31
CCCOc1ccc(C2C(=O)N(C3CCC(C)CC3)CC(=O)N2Cc2cccc(OC)c2)cc1OC (stereo not given)	none (no result: D2 antag, D2 ag-1, D2 ag-2, D2 PAM-2)
O=C(NCCCN1CCCC1=O)c1cccc(S(=O)(=O)N2CCCCC2)c1	D2 antag 38.3
COc1ccc(NC(=O)CN(C)C(=O)Cc2ccc3c(c2)OCCO3)cc1	none
C[C@H]1O[C@@H](O[C@H]2CC[C@@]3(C)C(CC[C@]4(C)C3C=C[C@]35OC[C@@]6(CCC(C)(C)C[C@H]63)[C@@H](O)C[C@]54C)[C@]2(C)CO)[C@H](O)[C@@H](O[C@@H]2O[C@H](CO)[C@@H](O)[C@H](O)[C@H]2O)[C@H]1O (stereo not given in full)	none (no result: D2 PAM-1, D2 antag, D2 ag-2)
c1coc(-c2nc3n(n2)C2(CCCCC2)[C@@H]2CCCC[C@@H]2N3)c1	none (no result: D2 antag, D2 ag-1, D2 PAM-2)
OC1(c2cccs2)CN(c2ccc(Br)cc2)C2=[N+]1CCCS2 (stereo not given)	none
CCCCCCn1ccc(=N)cc1	D2 antag 36
CCCC(C(=O)NC1CCCC1)N(CC1CCCO1)C(=O)CNS(=O)(=O)c1ccc(F)cc1 (stereo not given)	D2 antag 32
O=C(CN1CCN(c2ccc(O)cc2)CC1)Nc1ccc(S(=O)(=O)N2CCCC2)cc1	D2 ag-1 49 (no result: D2 PAM-1, D2 antag, D2 ag-2)
COc1ccccc1CCNC(=O)Cn1ccc2cc(S(=O)(=O)N3CCC(C)CC3)ccc21	D2 PAM-1 34
OC1CCN(Cc2ccc(OCc3ccccc3)cc2)CC1	none
COC(=O)c1c(-c2cccs2)csc1NC(=O)CN1CCOCC1	D2 PAM-1 33
CC(C)c1ccc(NC(=O)C2CC3CCC2C3)cc1 (stereo not given)	none
